Experimental data from the supplement of paper PMC13380429.

System: Vero E6 infected with SARS-CoV-2
Test: inhibition of SARS-CoV-2 cytopathic effect; higher = more antiviral protection, active = above 15
Conditions: 48 h

Measured: inhibition of SARS-CoV-2 cytopathic effect

COc1cc(OC)c(/C=C/S(=O)(=O)Cc2ccc(OC)c(OP(=O)(O)O)c2)c(OC)c1 [briciclib]
inactive: 1 nM 1.41% | 8.33 nM 1.56% | 100 nM -1.04% | 833.33 nM -0.82% | 10000 nM -1.99%

CCCCC[C@H](O)/C=C/[C@H]1[C@H](O)CC(=O)[C@@H]1CCCCCCC(=O)O [alprostadil]
inactive: 1 nM 1.09% | 8.33 nM 3.65% | 100 nM 0.04% | 833.33 nM -3.27% | 10000 nM 0.55%

O=c1c(-c2ccc(O)cc2)coc2c([C@@H]3O[C@H](CO)[C@@H](O)[C@H](O)[C@H]3O)c(O)ccc12 [puerarin]
inactive: 1 nM -2.73% | 8.33 nM -3.08% | 100 nM -2.16% | 833.33 nM 2.34% | 10000 nM -0.84%

CC(C)(Oc1ccc(C2CC2(Cl)Cl)cc1)C(=O)O (stereo not given) [ciprofibrate]
inactive: 1 nM -2% | 8.33 nM 1.09% | 100 nM -0.52% | 833.33 nM -2.34% | 10000 nM -4.5%

O=[N+]([O-])c1cn2c(n1)OC[C@@H](OCc1ccc(OC(F)(F)F)cc1)C2 [pretomanid]
inactive: 1 nM 0.26% | 8.33 nM 0.54% | 100 nM -0.43% | 833.33 nM -0.88% | 10000 nM 0.65%

O=c1oc2c(O)c(O)cc3c(=O)oc4c(O)c(O)cc1c4c23 [ellagic-acid]
inactive: 1 nM 0.02% | 8.33 nM 0.42% | 100 nM 4.12% | 833.33 nM 1.76% | 10000 nM -1.74%

CN1CCN(CCCN2c3ccccc3Sc3ccc(Cl)cc32)CC1 [prochlorperazine]
inactive: 1 nM -0.92% | 8.33 nM 0.64% | 100 nM 0.48% | 833.33 nM -0.06% | 10000 nM 14.6%

Cn1cnc(N)c2ncnc1-2 [3-methyladenine]
inactive: 1 nM -3.13% | 8.33 nM -1.71% | 100 nM -2.68% | 833.33 nM -0.52% | 10000 nM -1.76%

O=C(CCCl)NCCc1ccccc1 [fenaclon]
inactive: 1 nM 4.5% | 8.33 nM -2.28% | 100 nM 0.58% | 833.33 nM -1.53% | 10000 nM -1.25%

CCN[C@H]1CN(CCCOC)S(=O)(=O)c2sc(S(N)(=O)=O)cc21 [brinzolamide]
inactive: 1 nM 0.37% | 8.33 nM -1.59% | 100 nM -2.91% | 833.33 nM -1.67% | 10000 nM -2.11%

CO/N=C(\C(=O)N[C@@H]1C(=O)N2C(C(=O)O)=C(CSc3nc(=O)c(O)nn3C)CS[C@H]12)c1csc(N)n1 [ceftriaxone]
inactive: 1 nM -1.95% | 8.33 nM -0.8% | 100 nM 1.41% | 833.33 nM 0.59% | 10000 nM 2.56%

CCCCc1nc(-c2ccc(OCCCN(CC)CC)cc2)cn1-c1ccc(Oc2ccc(Cl)cc2)cc1 [azeliragon]
inactive: 1 nM 0.74% | 8.33 nM -0.49% | 100 nM 1.43% | 833.33 nM 1.68% | 10000 nM -13.2%

O=C(O)c1ccc2c(c1)nc(Nc1cccc(Cl)c1)c1ccncc12
inactive: 1 nM -2.63% | 8.33 nM 0.18% | 100 nM -2.24% | 833.33 nM 0.52% | 10000 nM -1.33%

C[C@]1(O)C[C@@H](c2nc(-c3ccc4ccc(-c5ccccc5)nc4c3)c3c(N)nccn32)C1 [linsitinib]
inactive: 1 nM 1.22% | 8.33 nM -0.2% | 100 nM -1.12% | 833.33 nM 0.58% | 10000 nM 1.2%

O=C1NCCNC1c1cccs1 (stereo not given) [tenilsetam]
inactive: 1 nM 3.34% | 8.33 nM 0.52% | 100 nM -1.98% | 833.33 nM -2.12% | 10000 nM -1.68%

CC(=O)OCC(=O)[C@H]1CC[C@H]2[C@@H]3CCC4=CC(=O)CC[C@]4(C)[C@H]3CC[C@]12C [deoxycorticosterone-acetate]
inactive: 1 nM -2.24% | 8.33 nM 0.58% | 100 nM -1.58% | 833.33 nM -4.23% | 10000 nM -0.48%

CCCCc1nc(Cl)c(C(=O)O)n1Cc1ccc(-c2ccccc2-c2nn[nH]n2)cc1 [carboxylosartan]
inactive: 1 nM 1.07% | 8.33 nM 1.82% | 100 nM 1.92% | 833.33 nM 0.51% | 10000 nM 0.68%

CC(C)N(CCCNC(=O)Nc1ccc(C(C)(C)C)cc1)C[C@H]1O[C@@H](n2ccc3c(N)ncnc32)[C@H](O)[C@@H]1O
inactive: 1 nM 4.48% | 8.33 nM 2.04% | 100 nM 4.36% | 833.33 nM -0.49% | 10000 nM 0.43%

CC(=O)Nc1ccc(S(=O)(=O)c2ccc(NC(C)=O)cc2)cc1 [acedapsone]
inactive: 1 nM -1.54% | 8.33 nM -3.01% | 100 nM -3.82% | 833.33 nM -1.51% | 10000 nM 5.34%

CCOC(=O)Nc1ccc2c(c1)N(C(=O)CCN(CC)CC)c1ccccc1S2 [ethacizin]
inactive: 1 nM -5.42% | 8.33 nM -5.11% | 100 nM -2.38% | 833.33 nM -1.38% | 10000 nM 2.9%

CNC(=O)ON(C(C)=O)C(=O)NC [caracemide]
inactive: 1 nM -4.06% | 8.33 nM -3.46% | 100 nM 0.29% | 833.33 nM -1.19% | 10000 nM 8.36%

Cc1cccc(-c2[nH]c(C(C)(C)C)nc2-c2ccc3c(c2)OCO3)n1
inactive: 1 nM -0.26% | 8.33 nM -0.29% | 100 nM -0.87% | 833.33 nM -5.24% | 10000 nM -2.91%

CN(C)CCCNC(=O)c1ccc(-c2cc(O)c3ncccc3c2)cc1
inactive: 1 nM -1.74% | 8.33 nM -0.41% | 100 nM 1.01% | 833.33 nM -0.72% | 10000 nM 6.05%

CN1CCc2cc(Cl)c(O)cc2[C@@H](c2ccccc2)C1
inactive: 1 nM 10.5% | 8.33 nM 6.47% | 100 nM 7.29% | 833.33 nM 2.11% | 10000 nM -0.78%

Cc1ccc2c(c1)C1(CCN(CCc3nc(-c4ccccc4)oc3C)CC1)OC(=O)N2
inactive: 1 nM 1.69% | 8.33 nM 4.93% | 100 nM 0.82% | 833.33 nM -0.79% | 10000 nM -7.82%

CNC(=O)Nc1ccc(-c2nc(N3CC4CCC(C3)O4)c3cnn(C4CCC5(CC4)OCCO5)c3n2)cc1
inactive: 1 nM -1.21% | 8.33 nM 1.24% | 100 nM 0.34% | 833.33 nM -0.87% | 10000 nM 9.1%

CCn1c(=O)c(-c2ccc(Cl)cc2Cl)cc2cnc(Nc3ccc(N4CCNCC4)c(F)c3)nc21
inactive: 1 nM -1.29% | 8.33 nM -2.53% | 100 nM -1.93% | 833.33 nM -6.85% | 10000 nM -4.65%

COc1cc2c(CCNC(C)=O)c[nH]c2cc1Cl [6-chloromelatonin]
inactive: 1 nM 0.92% | 8.33 nM 0.78% | 100 nM -1.78% | 833.33 nM 4.57% | 10000 nM -13.2%

O=C(c1ccc(-c2ccc(Cl)cc2)o1)N(Cc1ccccn1)c1ccc(N2CCNCC2)cc1
inactive: 1 nM -2.64% | 8.33 nM 1.12% | 100 nM -0.23% | 833.33 nM -1.66%
active: 10000 nM 43.8%

CC(=O)NCC(=O)N[C@H](CCC(=O)O)C(=O)O [N-acetylglycyl-D-glutamic-acid]
inactive: 1 nM 1.3% | 8.33 nM -0.41% | 100 nM -0.4% | 833.33 nM -0.04% | 10000 nM 1.12%

COc1ccc(C(=O)/C(Cc2cc(OC)c(OC)c(OC)c2)=C(\C(=O)O)c2ccc3c(c2)OCO3)cc1
active: 10000 nM 17.8%
inactive: 1 nM -2.66% | 8.33 nM -0.48% | 100 nM -0.33% | 833.33 nM 1.73%

O=C(CCCCCN1C(=O)c2cccc3cccc(c23)C1=O)NO [scriptaid]
inactive: 1 nM 4.82% | 8.33 nM 3.4% | 100 nM -3.14% | 833.33 nM -13.6% | 10000 nM -24.8%

O=C(Nc1c(-c2cccs2)nc2ccccn12)c1ccc(Cl)cc1
inactive: 1 nM 1.67% | 8.33 nM -0.43% | 100 nM -1.06% | 833.33 nM 1.78% | 10000 nM 9.03%

CC1=C(/C=C/C(C)=C/C=C/C(C)=C/C(=O)Nc2ccc(O)cc2)C(C)(C)CCC1 [fenretinide]
inactive: 1 nM 2.01% | 8.33 nM 1.04% | 100 nM 0.95% | 833.33 nM -0.67% | 10000 nM 2.45%

CCC(c1ccccc1)c1c(O)c2ccccc2oc1=O (stereo not given) [phenprocoumon]
inactive: 1 nM -0.55% | 8.33 nM 0.6% | 100 nM 1.1% | 833.33 nM -0.13% | 10000 nM -0.87%

CCCCC(=O)O[C@]1(C(=O)CO)CC[C@H]2[C@@H]3CCC4=CC(=O)CC[C@]4(C)[C@H]3[C@@H](O)C[C@@]21C [hydrocortisone-valerate]
inactive: 1 nM -0.15% | 8.33 nM 3.88% | 100 nM 4.88% | 833.33 nM 4.12% | 10000 nM -1.55%

CCCCCOc1ccc(-c2ccc(-c3ccc(C(=O)N[C@H]4C[C@@H](O)[C@@H](O)NC(=O)[C@@H]5[C@@H](O)[C@@H](C)CN5C(=O)[C@H]([C@@H](C)O)NC(=O)[C@H]([C@H](O)[C@@H](O)c5ccc(O)cc5)NC(=O)[C@@H]5C[C@@H](O)CN5C(=O)[C@H]([C@@H](C)O)NC4=O)cc3)cc2)cc1 [anidulafungin]
inactive: 1 nM -3.73% | 8.33 nM 0.49% | 100 nM 1.56% | 833.33 nM 0.77% | 10000 nM -2.12%

C[C@H](Cc1ccc(O)c(O)c1)[C@@H](C)Cc1ccc(O)c(O)c1 [masoprocol]
inactive: 1 nM -3.87% | 8.33 nM 1.69% | 100 nM 2.75% | 833.33 nM -1.7% | 10000 nM 12%
